In PubChem BioAssay (EPA / NIEHS) one finds outcome and AC50 data, which are given here for 35 compounds.

As usually defined, the AC50 is the concentration at which the activity in the assay is half-maximal.

Structures are written as SMILES. Where “and” joins values, the source holds several entries; their conditions need not be identical. Equal values may be shown once. The source holds several records for some structures; these can differ, active in one and inactive in another. Calls of active or inactive are those of the source. Rule for the calls: active = hit-call score of the fitted dose curve at least 0.9, where 1 is the maximum; inactive = score below 0.9.

Read-out in this assay: Interleukin-8 (IL8), CXCL8 (gene 3576)
The assay is described as follows: BSK_KF3CT_IL8: BioMAP Diversity Plus: KF3CT Assay for Interleukin-8 (IL8) Biomarker Activity (AID 2284254). The settings on record: primary human keratinocytes with fibroblasts. Here is the method: BSK_KF3CT is a cell-based, multiplexed-readout assay that uses keratinocytes and foreskin fibroblasts, a human skin primary cell co-culture, with measurements taken at 24 hours after chemical dosing in a 96-well plate.BSK_KF3CT_IL8 is an assay component measured in the BSK_KF3CT assay. It measures IL-8 antibody related to regulation of gene expression using ELISA technology.Data from the assay component BSK_KF3CT_IL8 was analyzed at the endpoint, BSK_KF3CT_IL8, in the positive analysis fitting direction relative to DMSO as the negative control and baseline of activity. Using a type of binding reporter, gain or loss-of-signal activity can be used to understand protein changes. To generalize the intended target to other relatable targets, this assay endpoint is annotated to the 'cytokine' intended target family, where the subfamily is 'interleukins'.
The levels of cell surface (or secreted, indicated by the prefix "s") biomarker endpoints were measured by ELISA. Overt cytotoxicity to cells in confluent adherent cultures (all systems other than the BT system) was assessed by measuring total protein levels using sulforhodamine B (SRB) staining in parallel cultures at the time of biomarker measurements, indicated as SRB endpoints. For proliferation assays for adherent cell types, individual cell types are cultured at sub-confluence and relative cell numbers quantified by SRB staining at time points optimized for each system (48 h: 3C and CASM3C systems; 72 h: BT and HDF3CGF systems; 96 h: SAg system). SRB was performed by staining cells with 0.1% SRB after fixation with 10% TCA and reading wells at 560 nm.Viability and proliferation of PBMC (T cells) was quantified by Alamar Blue reduction for the SAg and BT systems. For PBMC viability (referred to as PBMC Cytotoxicity within the assay endpoint names), cells were plated (75,000/well in a 96-well plate) and then chemical samples added for 1 h before addition of activators, SEB and TSST-1 (20 ng/mL final concentration each). Cells were incubated for 90 h. Then, Alamar Blue (20 uL/well) (Invitrogen, Cat DAL1100) was added for 6 h, and the plates were read with a fluorescence microplate reader at 546/580 nm (excitation/emission). For PBMC proliferation, cells were plated and activated as above but incubated for only 16 h prior to addition of Alamar Blue. Plates were read after 6 h.
For the compound `OCCCCC(F)(F)C(F)(F)C(F)(F)C(F)(F)F`, the result was inactive.

As for `CCN(CCO)S(=O)(=O)C(F)(F)C(F)(F)C(F)(F)C(F)(F)C(F)(F)C(F)(F)C(F)(F)C(F)(F)F`, the AC50 was 5.61 µM (active) and the outcome was inactive.

As for `O=C(O)C(F)(F)C(F)(F)C(F)(F)OC(F)(C(F)(F)F)C(F)(F)F`, the result was inactive and the AC50 is 16.5 µM (active).

`NS(=O)(=O)C(F)(F)C(F)(F)C(F)(F)C(F)(F)C(F)(F)C(F)(F)F`: the result was inactive.

Turning to `O=C(O)C(F)(F)C(F)(F)C(F)(F)C(F)(F)C(F)(F)C(F)(F)C(F)F`, the AC50 was 17.2 µM (active) and the outcome was inactive.

Consider `C=CC(=O)OCC(F)(F)C(F)(F)C(F)(F)COC(=O)C=C`, for which the AC50 is 14.7 µM (active) and 14.9 µM (active).

As for `FC(F)(F)C(F)(F)C(F)(F)C(F)(F)C(F)(F)C(F)(F)C(F)(F)CCI`, the result was inactive.

Turning to `CO[Si](C)(CCC(F)(F)C(F)(F)C(F)(F)C(F)(F)C(F)(F)C(F)(F)F)OC`, the result was inactive.

As for `NC(=O)C(F)(F)C(F)(F)C(F)(F)C(F)(F)C(F)(F)C(F)(F)C(F)(F)F`, the result was inactive.

In the case of `O=C(F)C1(F)C(F)(F)C(F)(F)C(F)(F)C(F)(F)C1(F)F`, the outcome was inactive.

On to `O=C(O)CCC(F)(F)C(F)(F)C(F)(F)C(F)(F)C(F)(F)C(F)(F)C(F)(F)F`, for which the outcome was inactive and the AC50 was 4.26 µM (active).

On to `C=C(C)C(=O)OCC(F)(F)C(F)(F)C(F)(F)C(F)F`, for which the outcome was inactive.

Turning to `NC(=O)C(F)(F)C(F)(F)C(F)(F)C(F)F`, the outcome was inactive.

Regarding `OCC(F)(F)C(F)(F)C(F)(F)CO`, the result was inactive.

In the case of `CN(C(=O)C(F)(F)C(F)(F)C(F)(F)F)[Si](C)(C)C`, the outcome was inactive.

For `FC(F)(F)C(F)(F)C(F)(F)CC1CO1` (stereo not given), the outcome was inactive.

In the case of `O=S(=O)(O)CCC(F)(F)C(F)(F)C(F)(F)C(F)(F)C(F)(F)C(F)(F)C(F)(F)C(F)(F)F`, the result was inactive and the AC50 was 30 µM (active).

`O=C(O)CCC(F)(F)C(F)(F)C(F)(F)F`: the result was inactive.

Consider `C[Si](Cl)(Cl)CCC(F)(F)C(F)(F)C(F)(F)C(F)(F)C(F)(F)C(F)(F)F`, for which the outcome was inactive.

`O=S(=O)(Cl)C(F)(F)C(F)(F)C(F)(F)C(F)(F)C(F)(F)C(F)(F)C(F)(F)C(F)(F)F`: the result was inactive.

On to `NCC(F)(F)C(F)(F)C(F)(F)C(F)(F)C(F)(F)C(F)(F)F`, for which the result was inactive.

Regarding `C=CC(=O)OCCC(F)(F)C(F)(F)C(F)(F)C(F)(F)F`, the result was inactive.

Consider `COC(F)(C(F)F)C(F)(F)F` (stereo not given), for which the outcome was inactive.

Take `FC(F)(F)C(F)(F)C(F)(F)C(F)(F)C(F)(F)C(F)(F)CC[Si](Cl)(Cl)Cl`: the result was inactive.

Turning to `OCCCC(F)(F)C(F)(F)C(F)(F)C(F)(F)C(F)(F)C(F)(F)C(F)(F)C(F)(F)F`, the concentration at half-maximal activity (AC50) was 17.1 µM (active) and 13.7 µM (active).

Turning to `NC(O)(C(F)(F)F)C(F)(F)F`, the result was inactive.

As to `O=C(O)C(F)(F)OC(F)(F)C(F)(F)OC(F)(F)C(F)(F)OC(F)(F)F`, the result was inactive.

In the case of `O=C(O)C(F)(F)C(F)(F)C(F)(F)C(=O)O`, the result was inactive.

With `O=C(Cl)C(F)(F)C(F)(F)C(F)(F)C(F)(F)C(F)(F)C(F)(F)F`, the result was inactive.

As to `NC(=O)C(F)(F)C(F)(F)C(F)(F)F`, the result was inactive.

`O=C(Cl)C(F)(F)C(F)(F)C(F)(F)C(F)(F)C(F)(F)C(F)(F)C(F)(F)F`: the result was inactive.

Take `OCC(O)CC(F)(F)C(F)(F)C(F)(F)C(F)(F)C(F)(F)C(F)(F)C(F)(F)C(F)(F)F` (stereo not given): the result was inactive.

With `OCC(O)CC(F)(F)C(F)(F)C(F)(F)C(F)(F)F` (stereo not given), the result was inactive.

As to `C=CC(=O)OCC(F)(F)C(F)(F)C(F)(F)C(F)(F)C(F)(F)C(F)(F)C(F)(F)C(F)F`, the outcome was inactive.

Consider `O=S(=O)(OCC(F)(F)F)C(F)(F)C(F)(F)C(F)(F)C(F)(F)F`, for which the outcome was inactive.
